{"source": "PubChem BioAssay (Tox21)", "note": "Records with an inconclusive call do not appear. Entries that show only a call come without a potency. Activity calls are given as the source filed them. The call rests on the fitted dose curve.", "data": [{"assay": "p53 small molecule agonists, cell-based qHTS assay with rat liver microsomes: qHTS cell viability counter screen (AID 1963580); further: nearly all actives have a fitted effect of over 45% in size", "details": "p53RE-bla HCT-116 + rat microsomes, ATP viability, 16 h; series mostly up to 66 µM", "excerpt": "National Center for Advancing Translational Sciences [NCATS]\nDivision of Preclinical Innovation [DPI]\nU.S. Environmental Protection Agency [EPA]\nNational Institutes of Environmental Health Sciences [NIEHS]\nNational Toxicology Program [NTP]\nU.S. Food and Drug Administration [FDA]\np53, a tumor suppressor protein, is activated following cellular insult, including DNA damage and other cellular stresses. The activation of p53 regulates cell fate by inducing DNA repair, cell cycle arrest, apoptosis, or cellular senescence. The activation of p53, therefore, is a good indicator of DNA damage and other cellular stresses. The CellSensor p53RE-bla HCT-116 cell line contains a stably integrated beta-lactamase reporter gene under control of the p53 response elements. The activation of the reporter gene under culture conditions can be detected by fluorescence intensity. This cell line was used to screen the Tox21 10K compound library in the condition of presence of rat liver microsomes and to identify agonists that activate the p53 signaling pathway after in vitro metabolic activation (Ooka et al., Archive of Toxicology 96:1975-1987, 2022). The cytotoxicity of the Tox21 compound library against the p53 RE-bla HCT-116 cell line was tested in parallel by measuring the intra cellular ATP content in the same wells.\nTox21 Assay Protocol Summary:\nThe p53RE-bla cells were dispensed at 4,000cells/3ul/well in 1536-well black-clear bottom plates. After the assay plates were incubated at 37 C, 5% CO2 incubator for 5 hours, 23 nL of compounds dissolved in DMSO, positive controls or DMSO only was transferred to the assay plate. Following compound addition, 3 uL of rat liver microsomes (Molecular Toxicology, Boone, NC) at final concentration of 0.5 mg/mL and 1uL of B-Nicotinamide adenine dinucleotide 2'-phosphate (NADPH) at final concentration of 0.5 mg/mL were transferred to the assay plate. The plates were incubated at 37 C for 16 hours. 1 uL of LiveBLAzer detection mixture was added to each well and the plates were incubated at room temperature in the dark for 2 h. Fluorescence intensity at 460 and 530 nm emission and 405 nm excitation were measured by an Envision plate reader. For cell viability readout that measures cytotoxicity, 4 ul/well of CellTiter-Glo reagent was added into the assay plates using a Flying Reagent Dispenser. After 30 min incubation at room temperature, the luminescence intensity in the plates was measured using a ViewLux plate reader.", "values": [{"smiles": "CC[N+](CC)(CCNC(=O)C(=O)NCC[N+](CC)(CC)Cc1ccccc1Cl)Cc1ccccc1Cl", "Potency": "inactive"}, {"smiles": "CC(CC(=O)O)CC(C)(C)C", "note": "(stereo not given)", "Potency": "inactive"}, {"smiles": "Cc1cccc(C(C)(C)C)c1O", "Potency": "inactive"}, {"smiles": "NCC(=O)CCC(=O)O", "Potency": "inactive"}, {"smiles": "C/C=C/C=C/CCCCCCCO", "Potency": "inactive"}, {"smiles": "c1ccc([C@H]2CN3CCSC3=N2)cc1", "Potency": "inactive"}, {"smiles": "CC(O)c1ccccc1", "note": "(stereo not given)", "Potency": "inactive"}, {"smiles": "CCCCCCC(=O)OCC", "Potency": "inactive"}, {"smiles": "Cc1ccccc1C(=O)Nc1ccc(C(=O)N2CCCC(N(C)C)c3ccccc32)cc1", "note": "(stereo not given)", "Potency": "inactive"}, {"smiles": "CCCCOc1ccc(OCCCN2CCOCC2)cc1", "Potency": "inactive"}, {"smiles": "CC1(C)S[C@@H]2[C@H](NC(=O)Cc3ccccc3)C(=O)N2[C@H]1C(=O)O", "note": "(tested in a mixture with another compound)", "Potency": "inactive"}, {"smiles": "O=C(Nc1cccc2c(=O)cc(-c3nn[nH]n3)oc12)c1ccc(OCCCCc2ccccc2)cc1", "Potency": "inactive"}, {"smiles": "CN=C(NC#N)NCCSCc1csc(N=C(N)N)n1", "Potency": "inactive"}, {"smiles": "CCN(CC)CCOC(=O)C(Cc1cccc2ccccc12)CC1CCCO1", "note": "(stereo not given)", "Potency": "inactive"}, {"smiles": "C=CC(=O)OCCOCCOCC", "Potency": "inactive"}, {"smiles": "CCCCCCCC/C=C/C(=O)O", "Potency": "inactive"}, {"smiles": "Nc1c2c(nc3ccccc13)CCCC2O", "note": "(stereo not given)", "Potency": "inactive"}, {"smiles": "Cc1cc(C)cc([N+](=O)[O-])c1", "Potency": "inactive"}, {"smiles": "Cc1cccc(C)c1NC(=O)CN1CCCC1", "Potency": "inactive"}, {"smiles": "CN(C)C(=O)Nc1ccc(Oc2ccc(Cl)cc2)cc1", "Potency": "inactive"}, {"smiles": "COc1ccc([C@@H]2Sc3ccccc3N(CCN(C)C)C(=O)[C@@H]2OC(C)=O)cc1", "Potency": "inactive"}, {"smiles": "N#Cc1c(F)cccc1F", "Potency": "inactive"}, {"smiles": "O=C1c2ccccc2S(=O)(=O)N1CCCCN1CCN(c2ncccn2)CC1", "Potency": "inactive"}, {"smiles": "CC(C)(C)C(=O)NCCCC(=O)O", "Potency": "inactive"}, {"smiles": "CCc1nn(C2CCCCC2)c2cc(C3(C#N)CCC(C(=O)O)CC3)ccc12", "note": "(stereo not given)", "Potency": "inactive"}, {"smiles": "O=C(NCCN1CCOCC1)c1ccc(Cl)cc1", "Potency": "inactive"}, {"smiles": "CCCCCCCC[Si](OCC)(OCC)OCC", "Potency": "inactive"}, {"smiles": "CCOC(=O)[C@H](O)[C@@H](O)C(=O)OCC", "Potency": "inactive"}, {"smiles": "CC1=CCC(=C(C)C)CC1", "Potency": "inactive"}, {"smiles": "C=CC(=O)OCCCl", "Potency": "inactive"}, {"smiles": "CC(C)NCC(O)COc1ccc(COCCOC(C)C)cc1", "note": "(stereo not given)", "Potency": "inactive"}, {"smiles": "Cc1ccc2sc3cccc(C)c3c2c1", "Potency": "inactive"}, {"smiles": "C=CN1CCCCCC1=O", "Potency": "inactive"}, {"smiles": "CCCCN(C)C", "Potency": "inactive"}, {"smiles": "Nc1nc(N)c(-c2ccccc2)s1", "Potency": "inactive"}, {"smiles": "NCC(=O)O", "activity change, negative = cytotoxicity": "-0.16% [at 13.5 µM] (inactive)"}, {"smiles": "CC(C)=CCOC(=O)c1ccccc1", "Potency": "inactive"}, {"smiles": "CCCC(C(=O)OCCN(CC)CC)(c1ccccc1)c1ccccc1", "Potency": "inactive"}, {"smiles": "CN(C)CCc1c[nH]c2ccc(C[C@H]3COC(=O)N3)cc12", "Potency": "inactive"}, {"smiles": "CCCCN1CCCC[C@H]1C(=O)Nc1c(C)cccc1C", "Potency": "inactive"}]}]}
